Source: PubChem
zVAD death inh: L929 zVAD cell death inhibition | L929 zVAD necroptosis rescue, ATP luminescence, 24 h; with zVAD 60 µM | viability rescue, % at 10 µM | 220,000 tested, 0.38% active;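 active = activation, scaled between plate controls, above about 75%, limit read from the data; inactive = activation under that limit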
WT yeast gro inh: growth inhibition of WT yeast, mitochondrial fusion screen; 190,000 tested, 2.1% active; mitochondrial fusion phenotypic screen, WT strain; inhibition, % at 10 µM; AID 1362; in the data active = inhibition above about 58%; tested in S. cerevisiae
PKD1 kinase inh: PKD1 (human) kinase inhibition; AID 797; Q15139; inhibition, % (test concentration not listed); 200,000 tested, 0.056% active; PKD1 kinase fluorescence polarization assay; in the data active = inhibition above about 50%
DTT redox prof: compounds producing H2O2 with reducing agent – biochemical, NIH compound library profiling, artefact control for MLSCN library redox annotation, primary screen. DTT-dependent redox cycling H2O2, phenol red/HRP absorbance; 100% = 100 µM peroxide control, 0% = buffer. 200,000 tested, 0.03% active. activation, % at 10 µM;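 active = activation of at least 50% relative to the plate's high and low controls in the primary single-dose screen; inactive = activation below 50%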;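 note: compound incubated with DTT at 0.8 mM final as the reducing agent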
PERK inhibitor: blocks human PERK kinase. Q9NZJ5. 220,000 tested, 0.17% active. inhibition, % at 5.6 µM. CHO PERK-DD fusion, SEAP luminescence translation reporter;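 active = inhibition above the mean inhibition of all tested compounds plus 3 SD, set separately per screening campaign, cut at about 2.9% in these data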;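 note: PERK kinase domain activated by AP20187 dimerizer at 100 nM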
TNF death inh: inhibitors of TNF-alpha induced necroptosis in Jurkat FADD-/- cells; 220,000 tested, 0.068% active; Jurkat FADD-/- TNF necroptosis rescue, ATP luminescence, 24 h; 0 = TNF only, 100 = no-TNF cells; AID 463075; activation (protection from cell death), % at 10 µM;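 active = activation, meaning protection from cell death, of at least 50% relative to plate controls; inactive = activation below 50%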;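 note: necroptosis triggered by 40 ng/mL TNF-alpha added together with compound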
Numbers stand for hits; 0 = inactive; - = no result given; ! = not confirmed by another sample. Compounds with a hit are over-represented: about 2.4% of the library has one in this group of screens.

SMILES	zVAD death inh	WT yeast gro inh	PKD1 kinase inh	DTT redox prof	PERK inhibitor	TNF death inh
NC(=S)N/N=C/c1ccc(-c2cc(Cl)ccc2Cl)o1	0	72	0	0	0	0
COc1ccc(NC(=S)NNC(=O)COc2ccc(Cl)cc2Cl)cc1	0	69	0	0	0	0
Cc1ccc2nc(-c3ccc(NC(=S)NC(=O)C(C)C)cc3)sc2c1	0	0	0	0	0	0
CCNC(=O)NC(=O)COC(=O)C1CSC2(C)CCC(=O)N12 (stereo not drawn)	0	0	0	0	0	0
c1ccc(N/N=C(\Cc2nc3ccccc3[nH]2)c2ccccc2)cc1	0	72	0	0	0	0
NS(=O)(=O)c1ccc(N2N=C(c3ccccc3)CC2c2ccccc2)cc1 (stereo not drawn)	0	72	0	0	0	0
Fc1ccccc1Nc1nc2c(s1)CCc1ccccc1-2	0	64	0	0	0	0
Cc1ccc(-n2c(-c3nn(C)cc3Cl)n[nH]c2=S)cc1	0	0	0	0	0	0
Cc1ccc(NNC(=O)C(=O)N2CCCCC2)cc1	0	64	0	0	0	0
CC1(C)CC(c2nc(-c3ccccc3)cs2)CCS1 (stereo not drawn)	0	61	0	0	0	0
OCCSc1nc(-c2cccnc2)nc2ccccc12	0	0	0	0	0	0
COc1ccc(OC)c(NC(=O)CSc2ccc3nnc(-c4cccnc4)n3n2)c1	0	0	0	0	0	0
CCOC(=O)C(=NC1CCS(=O)(=O)C1)NNc1ccccc1Cl (stereo not drawn)	0	-	-	-	0	0
CCOC(=O)CSC1=C(C#N)C(c2ccc(C)cc2)C(C(=O)OC)C(=O)N1 (stereo not drawn)	0	0	0	0	0	0
C/C(=N\NC(=O)CC(C)C)c1ccc(N2CCCCC2)cc1	0	0	0	0	0	0
CC(C)CC(=O)Nc1ccc2ccccc2c1	0	0	0	0	3.2!	0
COc1cc(C2C(C#N)=C(C)NC(C)=C2C#N)cc(OC)c1OC	-	0	0	0	0	0
O=C(Nc1ccc(Cl)cc1)NC1CCCCC1Cc1ccco1 (stereo not drawn)	0	75.4	0	0	0	0
CCOC(=O)c1c(-c2ccc(OC)cc2)csc1/N=C/C1=C(O)CCCC1=O	0	60	0	0	0	0
CCCNC(=S)Nc1ccc(Br)cc1	0	0	0	0	0	0
CC(C)(C)OC(=O)N1CCC[C@H]1C(=O)N/N=C/c1cccc2nccnc12	0	-	-	-	0	0
COc1ccc(NC(=O)Nc2cc3oc4ccccc4c3cc2OC)cc1	0	0	0	0	0	0
O=C(Nc1nc2ccccc2n1CCOc1ccccc1)c1ccco1	0	0	0	0	0	0
Cc1ccc(-c2nnc(N3CC(C)OC(C)C3)c3ccccc23)cc1 (stereo not drawn)	0	0	0	0	0	0
O=C(Nc1cccc([N+](=O)[O-])c1)c1ccncc1	0	0	0	0	0	0
SMILES	zVAD death inh	WT yeast gro inh	PKD1 kinase inh	DTT redox prof	PERK inhibitor	TNF death inh
CSc1nncn1/N=C/c1ccc2c(c1)OCO2	0	64	0	0	0	0
CC(Oc1ccccc1)C(=O)N1CCN=C1SCc1ccc(F)cc1 (stereo not drawn)	0	-	-	-	0	0
Cc1cc(C)cc(NC(=O)CSc2nc(N)c(NC(=O)c3cccs3)c(=O)[nH]2)c1	-	0	0	0	0	0
CSc1ccc(C(=O)C2CCCN(C(=O)Cc3nonc3C)C2)cc1 (stereo not drawn)	0	0	0	0	0	0
CCSc1ccc2cc(OC)ccc2[n+]1CC	0	62	0	0	0	0
COc1ccc(S(=O)(=O)N2c3ccccc3OCC2C)cc1 (stereo not drawn)	0	0	0	0	0	0
N=c1c2c(n(Cc3ccc(Br)cc3)c3c1CCC3)CCCC2	0	58	0	0	0	0
O=C(Nc1ccc(OC(F)(F)F)cc1)Nc1cccc([N+](=O)[O-])c1	0	80	0	0	0	0
COc1ccc(-n2c(SCC(=O)Nc3ccc(Br)cc3)nc(O)cc2=O)cc1	0	-	-	-	0	0
CC1(C)CC(c2nc(-c3ccc(Br)cc3)cs2)CCS1 (stereo not drawn)	0	0	0	0	0	0
CC(=O)N(Cc1ccc(F)cc1)C1=C(NCCc2ccccc2)C(=O)c2ccccc2C1=O	0	83	0	0	0	0
Cc1cccc(OCC(=O)NCC(=O)N/N=C/c2c(C)[nH]c3ccccc23)c1	0	-	-	-	0	0
CC(C)(C)NC(=O)COC(=O)c1ccc(Cl)cc1O	0	0	0	0	0	0
Cc1ccc(C(=O)Nc2ccccc2Oc2ccccc2)cc1[N+](=O)[O-]	0	60.8	0	0	0	0
Nc1nc(-c2ccc3c(c2)CCCC3)cs1	0	81	0	0	0	0
S=C(Nc1ccc(Cl)cc1Cl)Nc1ccccc1Oc1ccccc1	0	0	0	0	0	0
COc1ccc(NC(=O)Cc2c(F)cccc2Cl)c(OC)c1	0	0	0	0	0	0
O=c1cc(-c2ccco2)oc2c1ccc1ccccc12	0	0	0	0	0	0
Cc1ccc(NC(=O)CCC(=O)OCC(=O)c2ccc(Oc3ccc([N+](=O)[O-])cc3)cc2)cc1C	0	66.5	0	0	0	0
O=C(CCc1ccccc1)NNC(=S)NC(=O)c1ccc(Cl)cc1	0	64.5	0	0	0	0
CC(C)(C)CC(C)(C)NC(=O)Nc1cccc([N+](=O)[O-])c1	0	64	0	0	0	0
CCCCN(CCCC)CCNC(=O)Cc1nc2c(c(=O)[nH]c(=O)n2C)n1C	-	67.1	0	0	0	0
Cc1cccc(NC2=NCC(=O)N2Cc2cccs2)c1	0	0	0	0	0	0
CCSC(=Nc1ccccc1)Nc1ccccc1	0	0	0	0	0	0
CN(Cc1ccc(OC(F)F)cc1)Cc1nc2c(Br)cc(Br)cc2c(=O)[nH]1	0	70	0	0	0	0
SMILES	zVAD death inh	WT yeast gro inh	PKD1 kinase inh	DTT redox prof	PERK inhibitor	TNF death inh
COC(=O)c1c(NC(=O)c2nc3ccccc3s2)sc2c1CC(C)(C)NC2(C)C	0	83	0	0	0	0
CC1CCN(c2ccccc2NC(=S)NC(=O)C(C)(C)C)CC1	0	78.0	0	0	0	0
CC(c1ccccc1)N(CCC(c1ccccc1)C1CCOC(C)(C)C1)C(=O)c1ccco1 (stereo not drawn)	0	79.0	0	0	0	0
Nc1nc(CSc2ccccc2)nc(N2CCCCC2)n1	0	0	0	0	0	0
Cc1cc(C)c(NC2=NCC(=O)N2C2CCCCC2)c(C)c1	0	68	0	0	0	0
O=C(NCc1ccc(F)cc1)C1CCN(S(=O)(=O)N2CCOCC2)CC1	0	0	0	0	0	0
CC(Sc1nc2ccccc2n1C)C(=O)NC(c1ccccc1)c1ccccc1 (stereo not drawn)	0	59	0	0	0	0
COc1ccc(Nc2c3c(nc4c(-c5ccccc5)c(C)nn24)CCC3)cc1	0	62.5	0	0	0	0
